How the values were obtained:
Settings in all cases: concentration: 1 μM, replicates: in singlicate; n = 1
RIOK1 = system: RIOK1
RIOK2 = system: RIOK2
RIOK3 = system: RIOK3
RIPK1 = system: RIPK1
RIPK2 = system: RIPK2
RIPK4 = system: RIPK4
RIPK5 = system: RIPK5
ROCK1 = system: ROCK1
ROCK2 = system: ROCK2
ROS1 = system: ROS1
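Further: KINOMEscan kinase panel screen.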

Row | Compound | %Inh (RIOK1) [%] | %Inh (RIOK2) [%] | %Inh (RIOK3) [%] | %Inh (RIPK1) [%] | %Inh (RIPK2) [%] | %Inh (RIPK4) [%] | %Inh (RIPK5) [%] | %Inh (ROCK1) [%] | %Inh (ROCK2) [%] | %Inh (ROS1) [%]
1 | Cc1nn2c(=O)cc(N3CCO[C@H](C)C3)nc2n1Cc1cccc(Cl)c1Cl [GSK2373693] | 39 | 39 | 5 | 2 | 61 | 19 | 0 | 73 | 5 | 0
2 | CS(=O)(=O)c1cccc(CNc2nc(Nc3ccc4c(c3)CCC(=O)N4)ncc2C(F)(F)F)c1 | 62 | 0 | 59 | 0 | 2 | 17 | 0 | 0 | 0 | 31
3 | NCCC(NC(=O)c1cc(Br)c(-c2ccnc3[nH]ccc23)s1)c1ccccc1.O=C(O)C(F)(F)F.O=C(O)C(F)(F)F (centres unmarked) [GSK1307810] | 100 | 97.9 | 100 | 81 | 4 | 0 | 1 | 100 | 99.8 | 29
4 | Cc1ccc(NC(=O)c2ccnc(N3CCCCC3)c2)cc1-c1ccc(C(=O)NCC2CC2)cc1 [GW775610] | 50 | 0 | 35 | 43 | 0 | 36 | 0 | 25 | 7 | 10
5 | Cc1cc(-c2c(-c3ccc(F)cc3)ncn2CCCN2CCOCC2)nc(N)n1 [SB-222517] | 10 | 0 | 11 | 0 | 0 | 14 | 11 | 29 | 0 | 19
6 | Cn1cc(-c2cnc(N)c3c(-c4ccc5c(c4)CCN5C(=O)Cc4ccccc4)csc23)cn1 [GSK2593074] | 33 | 0 | 6 | 100 | 96.1 | 100 | 55 | 0 | 11 | 0
7 | O=C1NC(=O)C(c2ccccc2Cl)=C1Nc1cccc(Cl)c1 [SB-342409] | 4 | 0 | 0 | 4 | 100 | 21 | 14 | 0 | 0 | 0
8 | O=C(Nc1n[nH]c2nc(-c3ccccc3)ccc12)C1CC1 [SB-708999] | 35 | 1 | 37 | 63 | 0 | 2 | 0 | 21 | 12 | 0
